Screens from PubChem BioAssay.
RE007 growth inh – qHTS Assay for Inhibitors of the HIV-1 protein Vpr | actives 0.21% (n = 360,000) | AID 651644, 2012 | Potency, µM (titrated, usually from 92.2 µM), hits mostly inhibitors | S. pombe RE007 Vpr strain, BacTiter-Glo ATP luminescence, 24 h; active = well fitted falling curve with a large enough effect; inconclusive = small, poorly fitted or top-dose-only effect; inactive = no such curve, though single readings can be large or run the other way; note: nearly all actives have a fitted effect of over 50% in size
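Fission yeast strain RE007, carrying one chromosomally integrated HIV-1 vpr copy, was seeded at OD 0.01 in PMG+AL medium with 23 nL pinned compound. After 24 h at 30 °C and 99% humidity, viability was read by BacTiter-Glo luminescence.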
CHX counter – Cycloheximide Counterscreen for Small Molecule Inhibitors of Shiga Toxin | actives 12% (n = 300,000) | AID 2314, 2010 | max response, % | cell reporter, cycloheximide protein synthesis inhibition counterscreen; in the data active = max response mostly above about 13%, no sharp cut-off; inactive = mostly below about 14%; note: read at 38.3 µM for the half of the compounds with a filed dose
Shiga inhibitor – A qHTS for Small Molecule Inhibitors of Shiga Toxin; Vero cells, Shiga toxin protein synthesis inhibition reporter; inhibition, % at 38.7 µM; actives 9.2% (n = 290,000); in the data active = inhibition mostly above about 28%, no sharp cut-off; inactive = mostly below about 43%
LmPK inh – qHTS Assay for Inhibitors of Leishmania Mexicana Pyruvate Kinase (LmPK); actives 0.37% (n = 290,000); Q27686; Potency, µM (series often up to 57.5 µM), hits mostly inhibitors; purified LmPK, Kinase-Glo ATP luminescence, 1 h; AID 1721, 2009
Target sequence (Q27686 whole entry, looked up): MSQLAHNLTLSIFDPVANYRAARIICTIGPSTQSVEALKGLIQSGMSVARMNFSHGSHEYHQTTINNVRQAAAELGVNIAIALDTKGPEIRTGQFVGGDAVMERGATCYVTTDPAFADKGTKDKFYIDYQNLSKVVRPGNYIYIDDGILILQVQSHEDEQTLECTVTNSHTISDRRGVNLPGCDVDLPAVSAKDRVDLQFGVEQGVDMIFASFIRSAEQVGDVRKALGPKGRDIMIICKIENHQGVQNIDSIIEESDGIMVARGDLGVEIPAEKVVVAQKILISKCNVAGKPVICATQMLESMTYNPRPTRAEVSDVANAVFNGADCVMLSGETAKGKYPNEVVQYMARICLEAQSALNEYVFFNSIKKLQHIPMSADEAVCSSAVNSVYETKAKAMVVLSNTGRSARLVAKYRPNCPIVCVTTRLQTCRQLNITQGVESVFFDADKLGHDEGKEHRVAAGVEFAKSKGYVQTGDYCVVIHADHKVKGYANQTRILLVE
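Screened at intermediate enzyme activity to detect both inhibitors and activators: LmPK at 0.1 nM, with a 0.5 nM enzyme column as activation reference. PEP 0.5 mM, ADP 0.1 mM; ATP detected by luminescence after 1 h.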
Tb PYK inh – qHTS of Trypanosoma Brucei Inhibitors; actives 0.12% (n = 410,000); AID 624173, 2012; Potency, µM (doses to about 76.8 µM), actives largely listed as inhibitors; TbPYK enzyme, Kinase-Glo Plus ATP luminescence, 45 min; note: nearly all actives have a fitted effect of over 50% in size
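Screened from lowest to highest concentration, compounds were pinned into TbPYK/substrate mixtures, and ADP (130 uM final) was added. Plates sat at room temperature for 45 min prior to Kinase-Glo Plus detection by luminescence.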
Giardia FBPA inh – qHTS Assay for Inhibitors of Fructose-1,6-bisphosphate Aldolase from Giardia Lamblia. purified Giardia FBPA. actives 0.71% (n = 290,000). A8B2U2. Potency, µM (titrated, usually from 59.6 µM), most hits filed as inhibitors; note: nearly all actives have a fitted effect of over 55% in size
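Giardia FBPA (40 nM reagent) was preincubated 10 min at RT with compound (up to 57.5 uM final), then substrate plus GAPDH/TPI/NAD/arsenate coupling system with diaphorase/resazurin was added; resorufin fluorescence (525/598 nm) was read after 20 min.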
Numbers stand for hits; 0 = inactive; ? = inconclusive; - = no result shown; + = active, no number; [ ] = another dose, or the depositor's remark. The entries come from a sample that favours hits as a whole. Unless noted, calls come from the whole dose curve; as a rule, active = well fitted curve in the direction sought with a large enough effect; inconclusive = small, poorly fitted or top-dose-only effect, or another doubt; inactive = no such curve, though single readings can be large; an effect the other way counts as inactive or inconclusive.

SMILES	RE007 growth inh	CHX counter	Shiga inhibitor	LmPK inh	Tb PYK inh	Giardia FBPA inh
Cc1onc(-c2ccccc2Cl)c1C(=O)N1CCCc2ccccc21	0	0	0	0	?	0
COc1ccc(NC(=O)Cn2ncc(Cl)c(Cl)c2=O)cc1S(=O)(=O)N1CCOCC1	-	19	0	0	0	0
Cc1cc(=O)oc2cc(OCC(=O)Nc3nccs3)ccc12	0	35	74	0	0	0
COc1cccc(N2CCN(C(=O)c3ccc4nc(N5CCCCC5)sc4c3)CC2)c1	0	77	109	0	0	0
CCOc1ccc(CCNC(=O)Cn2ncn3c(cc4ccccc43)c2=O)cc1OCC	-	-	-	-	0	-
COc1ccc2nc3ccccc3nc2c1N	?	49	159	?	0	0
Clc1cccc(CNc2ccn3nc(-c4cccc(Cl)c4)cc3n2)c1	?	-	-	-	0	-
CCCc1cc(N2CCN(c3cc(Cl)ccc3C)CC2)n2cnnc2n1	-	-	-	-	0	-
COc1ccc(NC(=O)c2cc3c(=O)n(Cc4ccco4)ccc3nc2C)cc1	-	-	-	-	0	-
O=C(Nc1ccc(Br)cc1F)c1ccc2c(c1)OCCO2	0	21	0	0	0	0
CCN1C(=O)C(=O)N(CC(=O)c2cc(C)n(C3CC3)c2C)C1=O	0	-	-	-	0	-
CCOc1ccc(-n2cc(-c3ccc(OC)c(OC)c3)[nH]c2=S)cc1	0	0	0	?	1.1µM	0
Cc1ccc(S(=O)(=O)Oc2cccc(/C=N/n3cnnc3)c2)cc1	0	0	0	0	0	0
COc1ccc(CNc2ccc(N3CCN(C(C)=O)CC3)cc2)cc1OC	-	-	-	-	0	-
Clc1ccc(CCNc2nc3ccccc3c3nc(-c4ccccc4)nn23)cc1	-	-	-	-	0	-
CCc1nc2ccccc2n1CCCCOc1cccc(C)c1	-	-	-	-	0	-
S=C(NCCc1ccccc1)Nc1ccccn1	0	39	92	0	?	0
O=C(CCCn1c(=O)c2ccccc2n(Cc2ccc(F)cc2Cl)c1=O)NCCc1ccc(Cl)cc1	-	-	-	-	0	-
Cc1ccccc1Cn1c(=O)n(-c2ccc(Cl)cc2)c(=O)c2c3c(sc21)CCCC3	-	-	-	-	0	-
CN1CCC(=O)N([C@H](CSc2ccc(Br)cc2)c2ccccc2)CC1	0	25	64	0	0	0
CC(c1ccccn1)N(C)C(=O)c1ccc2nc(Cc3ccccc3F)oc2c1 (configuration not stated)	0	53	72	0	0	-
CN(C(=O)Nc1cnc2ccccc2c1)c1ccccc1	0	34	28	0	0	0
CC1=NN(C(=O)c2ccncc2)C(=O)C1N=Nc1ccc2ccccc2c1 (configuration not stated)	0	-	-	-	0	-
Cc1cc(C)c(Cn2c3ccccc3c3cnn(CC(=O)NCC(C)c4ccccc4)c(=O)c32)c(C)c1 (configuration not stated)	-	-	-	-	0	-
CCOc1ccc(N2C(=O)CC(N3CCC(O)(c4ccc(Br)cc4)CC3)C2=O)cc1 (configuration not stated)	35µM	0	0	0	0	0
SMILES	RE007 growth inh	CHX counter	Shiga inhibitor	LmPK inh	Tb PYK inh	Giardia FBPA inh
O=C(O)c1cccc(N/N=C/c2ccc(F)c(F)c2)c1	0	94.7	+	0	0	0
Nc1ccc(N2CCOCC2)cc1C(F)(F)F	0	0	0	0	0	0
CN(Cc1nccn1C)C(=O)CCc1nnc(CCC2CCCCC2)o1	0	0	0	0	0	0
Cc1ccn2c(NC(=O)c3ccccc3)c(-c3ccccc3)nc2c1	0	0	0	0	0	0
O=S(=O)(c1ccccc1F)N1CCCc2ccccc21	0	0	0	0	0	0
COc1ccccc1CNc1ncnc2c1c(-c1ccccc1)cn2-c1ccc(Br)cc1	-	-	-	-	0	-
Fc1ccc(/C=N/Nc2ccccn2)cc1	0	62.4	67.7	0	0	0
CCOC(=O)C(C(=O)OCC)C(=O)c1cccc2ccc3ccccc3c12	0	-	-	-	0	-
CSC1=N/C(=C\c2cccnc2)C(=O)N1c1ccccc1	0	27	0	0	0	0
CC1CCN(c2cc(N3CCOCC3)c([N+](=O)[O-])cc2F)CC1	0	0	0	0	0	0
O=C(Nc1nnc(-c2ccccc2)o1)Nc1ccccc1Cl	0	15	0	0	0	0
Cc1ccc(SCCc2ccc(C)nc2)cc1	0	22	+	0	0	0
O=C(/C=C/c1cccs1)c1ccc(NC(=O)c2ccccc2F)cc1	0	25	40	0	0	0
CCOC(=O)[C@@H](N)CS	-	-	-	-	0	-
O=C(Nc1nccs1)c1ccc(COc2ccccc2Br)o1	0	41	53	0	0	0
Cc1ccc(NC(=O)N(CCC(=O)O)Cc2ccccc2)cc1	0	0	0	0	0	0
Cc1ccc(C(=O)C=Cc2cccc(C)c2)cc1	0	-	-	-	0	-
COc1ccc(NC(=O)CSc2nc3c(oc4ccccc43)c(=O)n2-c2ccc(C)c(C)c2)cc1	-	-	-	-	0	-
CC(C)c1ccc(S(=O)(=O)/N=C2/C=CC(=O)c3ccccc32)cc1	-	0	0	0	-	14µM
O=C(NN=C1CCCC1)c1cccc(Br)c1	0	26	87	0	0	0
Nc1nnc(SCC(=O)Nc2ccccc2)s1	0	10	0	0	0	0
CCOC(=O)c1ccc2c(c1)nc(-c1ccccn1)n2CC	0	61.3	106.5	0	0	0
COc1cc(C=NOC(=O)Nc2ccccc2)cc(OC)c1OC	0	-	-	-	0	-
COc1cc(/C=N/Nc2nc(N3CCCCC3)nc(N3CCCCC3)n2)ccc1OC(=O)c1ccco1	-	0	0	0	-	0
C/C(N)=C(/C#N)C(=O)CSc1nnc(Nc2ccccc2C)s1	0	45.6	50.9	0	0	0
C=CC(C)N1C(=O)S/C(=C\c2ccc(N3CCOCC3)cc2C)C1=O (configuration not stated)	0	17	0	0	0	0
CN1CCSc2ccc(C(=O)Nc3ccc(Cl)cc3)cc21	0	37	59	0	0	0
Cc1ccc(Cn2cc(SCC(=O)Nc3nccs3)c3ccccc32)cc1	0	24	0	0	0	0
CCOc1cc(-c2nnc(SCC(=O)NCCCOC)nc2-c2ccc(OC)c(OCC)c2)ccc1OC	-	-	-	-	0	-
CC(=O)Nc1ccc(N/C(C)=C/C(=O)c2cccnc2)cc1	0	0	0	0	0	0
